Here are results for 40 sequences from the supplement of paper PMC6555819.

One assay concerns RXRa homodimer (NR concentration 180 nM). The experiment in a line: PBM binding z-score (relative to random genomic background probes); higher = stronger binding; sequences stand for … in GC…GCGATTGACAGCGTAGAATGAAGG
Put shortly:
(§1)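 Ligand-free nuclear receptor dimers were applied to custom Agilent 4×180K protein-binding microarrays whose double-stranded probes carried direct-repeat seeds, single-nucleotide variants, half-site ablations and random human genomic background sequences in 34-nt variable regions. Incubation lasted 1 h. Binding z-scores were computed against the random background probes from regression-normalized fluorescence.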
Turning to ATCACTAGGTAAAGATAGTTCAGTGAATGCAAAT, the PBM binding z-score is 0.325.

CCGAGTAGGTAATGGGGCATTCAGGCAACGGTGA returned a PBM binding z-score of 0.0759.

Sequence TCATATAGGTTAACAGGTGAAAGTCCGTAAGTTA yielded a PBM binding z-score of 2.09.

TTACCAAGGTGAAAGTTCGTTGATGCACGCCTTG: the PBM binding z-score came to 2.86.

CCTCAAAGTTCAACTAAGGTAACGTAAAGCACGC: the PBM binding z-score turned out to be 5.11.

The sequence GAGACAGGGTCAGCTAGAGGCCAGAGTATGGAAA came in with a PBM binding z-score of 4.3.

Take ATATGTAGGTTATCGGGGCATTCAGTTTGCGCAT: the PBM binding z-score is 1.25.

Turning to CCTACTGGGCCATCAGGTTATTGATATCAACGTT, the PBM binding z-score is 0.0138.

The sequence ATATGTAGGTTAGATCCGGGTCATTCAGGCTATG came in with a PBM binding z-score of 2.65.

AGTCAAGGTTCAGGACGAGGTAACGTAAAGCACG displayed a PBM binding z-score of 2.19.

In turn, TCATATAGGTAAAAGGTGAAAGACGGTGTGGTAA yielded a PBM binding z-score of 3.05.

AGAACGAGGGCACGCTGAGTTAATAGCAGAGTAG registered a PBM binding z-score of 1.44.

In turn, GCAGACAGGTGAAACGCAGGTATCTCAGGGTGGC gave a PBM binding z-score of 0.588.

In turn, ACTAGCAGGCCAAGGGACACTCAAGATTAGTCCG registered a PBM binding z-score of -0.0147.

For ACTATGAGTTGAGACGAGGGCAACCGATAGGTTG, the PBM binding z-score is 0.821.

As to GGAACGAGGGCATTCGGGTTGATAGCATGGCGAT, the PBM binding z-score came out at 0.826.

In turn, TTACCACGGTGAAAGGTCGTTGATGCACGCCTTG had a PBM binding z-score of 3.04.

Sequence GCTATTAGTTGAACGGGCAACCGAATGATTCTCG showed a PBM binding z-score of -0.15.

The subject of a further assay is THRa:RXRa (NR concentration 90 nM, RXRa partner concentration 90 nM). The assay is described as above. Put shortly:
as §1
On to TCTCGGAGAACACGAAAGGTCAGAGCTCGACATC, for which the PBM binding z-score came to 2.63.

In the case of CCTCGGAGGACAACAGGACGTCAGAGCTGCCAGA, the PBM binding z-score is 0.648.

ACTCGGAGGACATAGGTCAGAGCTACGCCAGTGA: the PBM binding z-score is 2.

TCTGCTAGTTCAACGATGGTCAGCTAATCTGCTA came in with a PBM binding z-score of 0.928.

Take GCTCGGAGGAGAAGGTCAGAGCTTTGTCCGTAGA: the PBM binding z-score turned out to be 1.15.

The sequence TCAGACACGTGAAGGTAACTCAGGTACGCAGTCG registered a PBM binding z-score of 1.21.

Sequence CTTCCAAGGTCAAAGGTCAGTGAAGAGATGACGG displayed a PBM binding z-score of 5.02.

In turn, AGAACGCGGGCAATGAGTTGATAGCACGGGTGGC had a PBM binding z-score of -0.395.

Sequence AATACAGGGACACTAGGCCAGAGTAGGTACGAAT returned a PBM binding z-score of 0.812.

The sequence ATCGAAAGGTCGACGAGGTGAGTATCCACCGTTT returned a PBM binding z-score of 3.78.

The sequence AGAATGAGGATACCAAAGATCAGGGAAACGCTTG returned a PBM binding z-score of 1.5.

Sequence CCTTACGGGCCACTGACAGGTTATAGCATTTGGA came in with a PBM binding z-score of 0.0187.

Take CCTCGGAGGACAACACGAGGTCAGAGCTGCCAGA: the PBM binding z-score is 3.57.

Take CGAACTAGGGCAGAACAGGACAGTGAAGGATGAT: the PBM binding z-score came to 1.58.

As to ATCTCTAGGTAAAGATAGTTCATTGAATGCAAAT, the PBM binding z-score was 1.28.

Take CATACAGGGTCAGCTAAGCCAGAGTAGGGACGGC: the PBM binding z-score is 3.

Sequence GCTATTCGTTGAAAGGGCAACCGAATGATTCTCG yielded a PBM binding z-score of 0.348.

Take CAAACTAGGTCACCGGAAGCTCAAAGTCCGCATG: the PBM binding z-score is 3.38.

In turn, ATCGTAAGGTCGACGAGGTGAGTATACACCGTTT displayed a PBM binding z-score of 3.89.

The sequence TGAATGAGGTTATAATATCAGGGAACGTTGCAAA had a PBM binding z-score of 1.92.

Turning to CCTACTGGGCCATCAGGTCCTTGATATCAACGTT, the PBM binding z-score turned out to be 0.183.

The sequence TCTATTAGTTGATTGGGGCAACCGAAACAGCGGA came in with a PBM binding z-score of 0.545.

With ATCACTAGGTAAAGATAGTTCAGTGAATGCAAAT, the PBM binding z-score is 0.492.

As for CCGAGTAGGTAATGGGGCATTCAGGCAACGGTGA, the PBM binding z-score turned out to be 0.219.

Regarding TCATATAGGTTAACAGGTGAAAGTCCGTAAGTTA, the PBM binding z-score was 1.39.

For the sequence TTACCAAGGTGAAAGTTCGTTGATGCACGCCTTG, the PBM binding z-score worked out at 2.41.

CCTCAAAGTTCAACTAAGGTAACGTAAAGCACGC: the PBM binding z-score was determined as 5.29.

With GAGACAGGGTCAGCTAGAGGCCAGAGTATGGAAA, the PBM binding z-score stood at 3.06.

Sequence ATATGTAGGTTATCGGGGCATTCAGTTTGCGCAT registered a PBM binding z-score of 1.49.

Take CCTACTGGGCCATCAGGTTATTGATATCAACGTT: the PBM binding z-score is 0.797.

Take ATATGTAGGTTAGATCCGGGTCATTCAGGCTATG: the PBM binding z-score was 3.63.

As to AGTCAAGGTTCAGGACGAGGTAACGTAAAGCACG, the PBM binding z-score came out at 3.55.

The sequence TCATATAGGTAAAAGGTGAAAGACGGTGTGGTAA had a PBM binding z-score of 1.55.

Regarding AGAACGAGGGCACGCTGAGTTAATAGCAGAGTAG, the PBM binding z-score was 2.05.

As for GCAGACAGGTGAAACGCAGGTATCTCAGGGTGGC, the PBM binding z-score came out at 0.272.

Sequence ACTAGCAGGCCAAGGGACACTCAAGATTAGTCCG had a PBM binding z-score of -0.112.

With ACTATGAGTTGAGACGAGGGCAACCGATAGGTTG, the PBM binding z-score stood at 3.63.

In the case of GGAACGAGGGCATTCGGGTTGATAGCATGGCGAT, the PBM binding z-score was determined as 2.68.

As for TTACCACGGTGAAAGGTCGTTGATGCACGCCTTG, the PBM binding z-score was 1.69.

GCTATTAGTTGAACGGGCAACCGAATGATTCTCG registered a PBM binding z-score of -0.33.

The next assay concerns THRa homodimer (NR concentration 90 nM). The assay is described as above. Put shortly:
as §1
In the case of TCTCGGAGAACACGAAAGGTCAGAGCTCGACATC, the PBM binding z-score amounted to 0.193.

With CCTCGGAGGACAACAGGACGTCAGAGCTGCCAGA, the PBM binding z-score was -0.377.

ACTCGGAGGACATAGGTCAGAGCTACGCCAGTGA showed a PBM binding z-score of 0.0623.

Regarding TCTGCTAGTTCAACGATGGTCAGCTAATCTGCTA, the PBM binding z-score was -1.34.

In turn, GCTCGGAGGAGAAGGTCAGAGCTTTGTCCGTAGA returned a PBM binding z-score of -0.793.

In turn, TCAGACACGTGAAGGTAACTCAGGTACGCAGTCG registered a PBM binding z-score of -0.125.

Regarding CTTCCAAGGTCAAAGGTCAGTGAAGAGATGACGG, the PBM binding z-score turned out to be 3.03.

Consider AGAACGCGGGCAATGAGTTGATAGCACGGGTGGC, for which the PBM binding z-score is -1.04.

As to AATACAGGGACACTAGGCCAGAGTAGGTACGAAT, the PBM binding z-score was 0.241.

Sequence ATCGAAAGGTCGACGAGGTGAGTATCCACCGTTT returned a PBM binding z-score of 1.01.

For the sequence AGAATGAGGATACCAAAGATCAGGGAAACGCTTG, the PBM binding z-score stood at 0.171.

Sequence CCTTACGGGCCACTGACAGGTTATAGCATTTGGA showed a PBM binding z-score of -0.159.

The sequence CCTCGGAGGACAACACGAGGTCAGAGCTGCCAGA gave a PBM binding z-score of 2.8.

CGAACTAGGGCAGAACAGGACAGTGAAGGATGAT had a PBM binding z-score of -0.495.

Consider ATCTCTAGGTAAAGATAGTTCATTGAATGCAAAT, for which the PBM binding z-score came out at 0.302.

The sequence CATACAGGGTCAGCTAAGCCAGAGTAGGGACGGC returned a PBM binding z-score of 0.863.

GCTATTCGTTGAAAGGGCAACCGAATGATTCTCG: the PBM binding z-score is -0.335.

For the sequence CAAACTAGGTCACCGGAAGCTCAAAGTCCGCATG, the PBM binding z-score was 1.92.

On to ATCGTAAGGTCGACGAGGTGAGTATACACCGTTT, for which the PBM binding z-score was found to be 2.39.

Consider TGAATGAGGTTATAATATCAGGGAACGTTGCAAA, for which the PBM binding z-score amounted to 0.355.

On to CCTACTGGGCCATCAGGTCCTTGATATCAACGTT, for which the PBM binding z-score was 0.322.

TCTATTAGTTGATTGGGGCAACCGAAACAGCGGA came in with a PBM binding z-score of 0.527.

The sequence ATCACTAGGTAAAGATAGTTCAGTGAATGCAAAT had a PBM binding z-score of 0.0795.

Turning to CCGAGTAGGTAATGGGGCATTCAGGCAACGGTGA, the PBM binding z-score was 0.00825.

In the case of TCATATAGGTTAACAGGTGAAAGTCCGTAAGTTA, the PBM binding z-score turned out to be 0.525.

Sequence TTACCAAGGTGAAAGTTCGTTGATGCACGCCTTG returned a PBM binding z-score of 0.508.

In turn, CCTCAAAGTTCAACTAAGGTAACGTAAAGCACGC had a PBM binding z-score of 2.38.

The sequence GAGACAGGGTCAGCTAGAGGCCAGAGTATGGAAA yielded a PBM binding z-score of 0.161.

ATATGTAGGTTATCGGGGCATTCAGTTTGCGCAT: the PBM binding z-score was found to be 1.4.

CCTACTGGGCCATCAGGTTATTGATATCAACGTT: the PBM binding z-score worked out at 0.712.

ATATGTAGGTTAGATCCGGGTCATTCAGGCTATG gave a PBM binding z-score of 2.08.

On to AGTCAAGGTTCAGGACGAGGTAACGTAAAGCACG, for which the PBM binding z-score was 1.75.

Sequence TCATATAGGTAAAAGGTGAAAGACGGTGTGGTAA showed a PBM binding z-score of 0.208.

Consider AGAACGAGGGCACGCTGAGTTAATAGCAGAGTAG, for which the PBM binding z-score was determined as 0.0156.

GCAGACAGGTGAAACGCAGGTATCTCAGGGTGGC returned a PBM binding z-score of -0.471.

ACTAGCAGGCCAAGGGACACTCAAGATTAGTCCG: the PBM binding z-score was -0.143.

For the sequence ACTATGAGTTGAGACGAGGGCAACCGATAGGTTG, the PBM binding z-score was found to be 0.024.

GGAACGAGGGCATTCGGGTTGATAGCATGGCGAT registered a PBM binding z-score of 0.0871.

Regarding TTACCACGGTGAAAGGTCGTTGATGCACGCCTTG, the PBM binding z-score was 0.129.

On to GCTATTAGTTGAACGGGCAACCGAATGATTCTCG, for which the PBM binding z-score is -0.617.
